The values below come from PMC7862700, “An all-to-all approach to the identification of sequence-specific readers for epigenetic DNA modifications on cytosine”.

What all share (experiment): DAPPL (digital affinity profiling via proximity ligation, sequencing); 10 mM Tris-HCl pH 7.5, 50 mM NaCl, 1 mM DTT, 4% glycerol, room temperature, 30 min; GST-TFs on glutathione beads, 16-mer random dsDNA library, 0.1% formaldehyde crosslink after washing; high values mean tight binding
The target in one test is T1, FEV (Homo sapiens, UniProt Q99581 1-238).
T1 sequence: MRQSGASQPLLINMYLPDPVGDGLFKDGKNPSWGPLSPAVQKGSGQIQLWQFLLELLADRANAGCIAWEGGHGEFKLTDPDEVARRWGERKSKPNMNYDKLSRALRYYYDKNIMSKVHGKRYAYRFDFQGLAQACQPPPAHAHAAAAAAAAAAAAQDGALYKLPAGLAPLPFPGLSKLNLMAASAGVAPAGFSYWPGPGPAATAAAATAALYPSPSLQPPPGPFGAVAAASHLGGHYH
The settings on record: protein: recombinant; tags: N-terminal GST; dsDNA, one strand shown. The method, boiled down: (§1)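 Human transcription factors carrying a GST fusion were produced in yeast, bound to glutathione beads, tagged with DNA barcodes and pooled together with a tag-only sample. Each pool was held with 200 nmole of a random double-stranded 16-mer DNA library in Tris/NaCl/DTT/glycerol buffer for 30 min at room temperature, then washed, crosslinked in 0.1% formaldehyde, proximity-ligated with BsaI/T4 ligase (1 h, 37 °C), PCR-amplified and sequenced on an Illumina NextSeq500. Binding signal is the read frequency of each hexamer for a given factor divided by its frequency in the tag-only sample.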

The next test addresses ETV5 (Homo sapiens, UniProt P41161 1-510). The settings on record: protein: recombinant; tags: N-terminal GST; dsDNA, one strand shown. The method, boiled down:
as §1

The target of another test is HSF1 (Homo sapiens, UniProt Q00613 1-529). The settings on record: protein: recombinant; tags: N-terminal GST; chain copies: 3; dsDNA, one strand shown. The method, boiled down:
as §1

The next test deals with T2, SPIC (Homo sapiens, UniProt Q8N5J4 1-248).
T2 sequence: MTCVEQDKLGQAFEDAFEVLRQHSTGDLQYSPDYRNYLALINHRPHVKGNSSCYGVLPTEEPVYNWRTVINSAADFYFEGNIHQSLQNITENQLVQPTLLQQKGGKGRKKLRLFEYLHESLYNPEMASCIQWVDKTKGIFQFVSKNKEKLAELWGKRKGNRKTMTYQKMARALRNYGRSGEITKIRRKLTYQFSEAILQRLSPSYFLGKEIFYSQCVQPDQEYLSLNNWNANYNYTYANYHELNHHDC
The settings on record: protein: recombinant; tags: N-terminal GST; dsDNA, one strand shown. The method, boiled down:
as §1

Another test has as its target ELF4 (Homo sapiens, UniProt Q99607 1-663). The settings on record: protein: recombinant; tags: N-terminal GST; dsDNA, one strand shown. A digest of the protocol:
as §1

For a further test, the target named is T3, ELK4 (Homo sapiens, UniProt P28324-2 1-405).
T3 sequence: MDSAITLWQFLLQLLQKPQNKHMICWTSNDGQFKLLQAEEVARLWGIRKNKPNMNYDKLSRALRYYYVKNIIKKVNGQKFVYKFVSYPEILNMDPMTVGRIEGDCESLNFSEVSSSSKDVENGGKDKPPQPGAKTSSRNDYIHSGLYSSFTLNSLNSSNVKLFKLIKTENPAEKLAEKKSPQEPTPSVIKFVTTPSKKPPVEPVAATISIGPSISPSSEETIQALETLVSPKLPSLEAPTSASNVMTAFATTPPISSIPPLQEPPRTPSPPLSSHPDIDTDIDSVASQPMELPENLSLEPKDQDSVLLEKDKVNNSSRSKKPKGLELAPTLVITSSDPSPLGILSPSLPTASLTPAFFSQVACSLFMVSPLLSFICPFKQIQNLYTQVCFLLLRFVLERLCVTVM
The settings on record: protein: recombinant; tags: N-terminal GST; dsDNA, one strand shown. A digest of the protocol: as §1

The next test has as its target T4, ETV2 (Homo sapiens, UniProt O00321 1-342).
T4 sequence: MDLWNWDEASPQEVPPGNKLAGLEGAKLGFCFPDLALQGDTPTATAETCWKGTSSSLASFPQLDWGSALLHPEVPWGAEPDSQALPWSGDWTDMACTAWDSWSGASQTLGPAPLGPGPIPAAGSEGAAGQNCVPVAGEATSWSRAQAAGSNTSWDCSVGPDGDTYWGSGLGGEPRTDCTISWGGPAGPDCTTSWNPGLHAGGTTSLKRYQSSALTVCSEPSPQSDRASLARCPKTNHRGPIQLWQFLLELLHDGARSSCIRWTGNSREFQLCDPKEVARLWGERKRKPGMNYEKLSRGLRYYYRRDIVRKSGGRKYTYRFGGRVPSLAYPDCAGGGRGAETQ
The settings on record: protein: recombinant; tags: N-terminal GST; dsDNA, one strand shown. A digest of the protocol: as §1

The target in the next test is T5, ELF3 (Homo sapiens, UniProt P78545 1-371).
T5 sequence: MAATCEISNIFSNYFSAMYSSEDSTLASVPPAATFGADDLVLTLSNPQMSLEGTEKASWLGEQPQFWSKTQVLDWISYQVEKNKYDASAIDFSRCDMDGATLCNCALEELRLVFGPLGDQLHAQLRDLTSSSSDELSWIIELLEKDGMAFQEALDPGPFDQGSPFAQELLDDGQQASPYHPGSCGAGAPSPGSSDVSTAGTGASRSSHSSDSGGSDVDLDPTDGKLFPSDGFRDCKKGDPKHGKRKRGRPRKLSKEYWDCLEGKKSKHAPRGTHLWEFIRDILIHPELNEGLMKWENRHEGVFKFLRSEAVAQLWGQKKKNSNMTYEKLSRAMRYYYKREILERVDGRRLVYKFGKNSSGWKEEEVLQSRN
The settings on record: protein: recombinant; tags: N-terminal GST; dsDNA, one strand shown. A digest of the protocol:
as §1

A further test addresses CRX (Homo sapiens, UniProt O43186 1-299). The settings on record: protein: recombinant; tags: N-terminal GST; dsDNA, one strand shown. The method, boiled down:
as §1

Another test has as its target ETV1 (Homo sapiens, UniProt P50549 1-477). Conditions: protein: recombinant; tags: N-terminal GST; dsDNA, one strand shown. A digest of the protocol:
as §1

Another test addresses T6, ERF (Homo sapiens, UniProt P50548 1-548).
T6 sequence: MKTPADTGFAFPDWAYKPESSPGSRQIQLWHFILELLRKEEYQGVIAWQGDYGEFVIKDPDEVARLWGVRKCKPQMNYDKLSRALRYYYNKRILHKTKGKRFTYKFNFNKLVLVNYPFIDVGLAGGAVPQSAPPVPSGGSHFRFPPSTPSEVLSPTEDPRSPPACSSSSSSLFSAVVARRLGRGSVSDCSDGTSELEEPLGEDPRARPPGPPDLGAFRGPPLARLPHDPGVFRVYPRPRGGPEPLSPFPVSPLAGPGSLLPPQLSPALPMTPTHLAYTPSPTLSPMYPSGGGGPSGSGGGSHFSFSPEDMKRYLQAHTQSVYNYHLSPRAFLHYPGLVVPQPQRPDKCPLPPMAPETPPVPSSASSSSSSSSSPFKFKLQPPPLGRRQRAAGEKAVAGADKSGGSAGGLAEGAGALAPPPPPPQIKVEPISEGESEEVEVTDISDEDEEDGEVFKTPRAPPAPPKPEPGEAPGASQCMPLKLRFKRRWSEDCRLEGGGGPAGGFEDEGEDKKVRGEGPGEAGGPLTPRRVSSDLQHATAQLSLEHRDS
The settings on record: protein: recombinant; tags: N-terminal GST; dsDNA, one strand shown. A digest of the protocol:
as §1

A further test concerns the target T7, ETV3L (Homo sapiens, UniProt Q6ZN32 1-361).
T7 sequence: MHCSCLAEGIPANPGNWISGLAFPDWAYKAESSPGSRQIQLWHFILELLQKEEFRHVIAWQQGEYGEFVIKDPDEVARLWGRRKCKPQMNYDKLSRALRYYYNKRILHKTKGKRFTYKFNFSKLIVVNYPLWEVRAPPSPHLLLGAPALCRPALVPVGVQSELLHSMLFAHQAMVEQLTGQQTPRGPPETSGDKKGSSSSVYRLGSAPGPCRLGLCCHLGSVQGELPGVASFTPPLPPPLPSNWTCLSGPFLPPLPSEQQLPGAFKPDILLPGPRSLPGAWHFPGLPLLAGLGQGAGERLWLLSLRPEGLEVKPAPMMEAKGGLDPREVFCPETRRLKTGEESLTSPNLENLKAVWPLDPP
Conditions: protein: recombinant; tags: N-terminal GST; dsDNA, one strand shown. The method, boiled down:
as §1

The target of another test is T8, ETS2 (Homo sapiens, UniProt P15036 1-469).
T8 sequence: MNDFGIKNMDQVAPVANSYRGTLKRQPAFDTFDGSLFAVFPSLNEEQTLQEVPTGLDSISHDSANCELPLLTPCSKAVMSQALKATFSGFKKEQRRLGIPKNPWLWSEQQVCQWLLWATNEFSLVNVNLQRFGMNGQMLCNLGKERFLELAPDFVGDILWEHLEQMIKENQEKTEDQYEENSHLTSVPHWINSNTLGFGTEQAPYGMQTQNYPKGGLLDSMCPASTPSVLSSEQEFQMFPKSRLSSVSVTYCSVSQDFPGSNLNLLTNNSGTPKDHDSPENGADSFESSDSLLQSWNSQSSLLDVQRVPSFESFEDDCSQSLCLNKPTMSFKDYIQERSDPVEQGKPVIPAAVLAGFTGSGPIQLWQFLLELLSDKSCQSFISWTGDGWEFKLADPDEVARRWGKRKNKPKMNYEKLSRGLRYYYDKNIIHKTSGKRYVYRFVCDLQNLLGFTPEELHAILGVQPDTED
Conditions: protein: recombinant; tags: N-terminal GST; dsDNA, one strand shown. A digest of the protocol:
as §1

The next test addresses T9, SPDEF (Homo sapiens, UniProt O95238 1-335).
T9 sequence: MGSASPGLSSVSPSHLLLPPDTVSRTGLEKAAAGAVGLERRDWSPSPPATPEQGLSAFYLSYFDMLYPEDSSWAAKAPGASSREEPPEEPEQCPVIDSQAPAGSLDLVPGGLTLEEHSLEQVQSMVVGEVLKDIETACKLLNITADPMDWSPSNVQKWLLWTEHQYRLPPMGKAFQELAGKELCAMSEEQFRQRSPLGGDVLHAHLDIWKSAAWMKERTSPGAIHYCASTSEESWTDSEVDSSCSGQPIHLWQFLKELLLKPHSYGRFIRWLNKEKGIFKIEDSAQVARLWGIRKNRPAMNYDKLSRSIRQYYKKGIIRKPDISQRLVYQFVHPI
Conditions: protein: recombinant; tags: N-terminal GST; dsDNA, one strand shown. A digest of the protocol:
as §1

The next test has as its target T10, ETV7 (Homo sapiens, UniProt Q9Y603 1-341).
T10 sequence: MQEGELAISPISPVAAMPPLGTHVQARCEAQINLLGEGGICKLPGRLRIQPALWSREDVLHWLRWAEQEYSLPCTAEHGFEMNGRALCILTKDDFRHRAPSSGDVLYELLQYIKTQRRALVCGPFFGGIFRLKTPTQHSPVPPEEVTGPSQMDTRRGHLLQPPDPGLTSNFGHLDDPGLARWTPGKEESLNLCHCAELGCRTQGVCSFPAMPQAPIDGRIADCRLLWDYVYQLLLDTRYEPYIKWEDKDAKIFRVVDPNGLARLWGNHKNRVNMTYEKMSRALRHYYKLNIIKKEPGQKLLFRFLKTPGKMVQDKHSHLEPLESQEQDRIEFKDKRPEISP
Conditions: protein: recombinant; tags: N-terminal GST; dsDNA, one strand shown. A digest of the protocol: as §1

In the next test the target is T11, ELF5 (Homo sapiens, UniProt Q9UKW6-2 1-255).
T11 sequence: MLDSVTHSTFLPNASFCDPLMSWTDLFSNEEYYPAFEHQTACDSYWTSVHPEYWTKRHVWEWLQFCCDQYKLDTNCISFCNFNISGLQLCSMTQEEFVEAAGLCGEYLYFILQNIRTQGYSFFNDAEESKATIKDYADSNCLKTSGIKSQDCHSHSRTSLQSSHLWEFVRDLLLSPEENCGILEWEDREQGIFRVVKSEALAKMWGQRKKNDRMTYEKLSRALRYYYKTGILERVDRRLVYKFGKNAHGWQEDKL
The settings on record: protein: recombinant; tags: N-terminal GST; dsDNA, one strand shown. A digest of the protocol: as §1

Another test deals with T12, ETV3 (Homo sapiens, UniProt P41162-2 1-143).
T12 sequence: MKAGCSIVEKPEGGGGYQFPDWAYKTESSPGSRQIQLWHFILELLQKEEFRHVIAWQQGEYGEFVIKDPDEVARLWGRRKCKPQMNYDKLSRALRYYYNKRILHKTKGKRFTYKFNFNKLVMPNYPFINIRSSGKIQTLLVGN
Conditions: protein: recombinant; tags: N-terminal GST; dsDNA, one strand shown. The method, boiled down: as §1

The target of another test is ETV6 (Homo sapiens, UniProt P41212 1-452). The settings on record: protein: recombinant; tags: N-terminal GST; dsDNA, one strand shown. The method, boiled down: as §1
Sequence of ETV6 (P41212 whole entry): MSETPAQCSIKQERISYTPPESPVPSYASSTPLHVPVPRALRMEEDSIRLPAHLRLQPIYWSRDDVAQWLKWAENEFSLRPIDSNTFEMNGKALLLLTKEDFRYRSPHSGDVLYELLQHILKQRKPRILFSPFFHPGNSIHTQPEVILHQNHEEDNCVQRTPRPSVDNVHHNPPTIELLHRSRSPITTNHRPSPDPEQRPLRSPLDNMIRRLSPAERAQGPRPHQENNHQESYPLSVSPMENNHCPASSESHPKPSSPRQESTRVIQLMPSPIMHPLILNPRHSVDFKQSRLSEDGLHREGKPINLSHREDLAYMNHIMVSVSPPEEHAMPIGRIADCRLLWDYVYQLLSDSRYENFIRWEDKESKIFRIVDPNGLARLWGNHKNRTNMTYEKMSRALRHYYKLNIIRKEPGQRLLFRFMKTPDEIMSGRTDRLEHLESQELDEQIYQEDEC

Sequence of ETV1 (P50549 whole entry): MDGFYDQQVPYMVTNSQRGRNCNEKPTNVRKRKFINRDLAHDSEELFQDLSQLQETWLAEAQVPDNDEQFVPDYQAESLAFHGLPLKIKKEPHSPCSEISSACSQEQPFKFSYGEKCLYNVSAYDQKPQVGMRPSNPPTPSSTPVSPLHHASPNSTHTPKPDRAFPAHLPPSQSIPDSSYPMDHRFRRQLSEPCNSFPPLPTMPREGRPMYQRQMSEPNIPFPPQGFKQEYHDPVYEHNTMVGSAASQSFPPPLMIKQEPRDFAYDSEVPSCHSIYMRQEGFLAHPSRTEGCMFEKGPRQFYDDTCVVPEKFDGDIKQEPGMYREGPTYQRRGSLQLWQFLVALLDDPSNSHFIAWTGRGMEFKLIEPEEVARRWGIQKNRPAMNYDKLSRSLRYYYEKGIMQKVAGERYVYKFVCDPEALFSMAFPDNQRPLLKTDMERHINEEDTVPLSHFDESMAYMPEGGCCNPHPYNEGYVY
Sequence of CRX (O43186 whole entry): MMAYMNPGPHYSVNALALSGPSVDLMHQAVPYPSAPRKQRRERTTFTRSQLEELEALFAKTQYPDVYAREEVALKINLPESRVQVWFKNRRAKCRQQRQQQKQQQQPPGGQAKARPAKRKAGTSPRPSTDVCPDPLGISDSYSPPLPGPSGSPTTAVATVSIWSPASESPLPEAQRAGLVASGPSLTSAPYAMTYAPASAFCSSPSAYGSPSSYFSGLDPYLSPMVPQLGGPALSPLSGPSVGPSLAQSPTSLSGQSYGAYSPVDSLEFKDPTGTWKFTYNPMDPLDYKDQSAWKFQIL
Sequence of ELF4 (Q99607 whole entry): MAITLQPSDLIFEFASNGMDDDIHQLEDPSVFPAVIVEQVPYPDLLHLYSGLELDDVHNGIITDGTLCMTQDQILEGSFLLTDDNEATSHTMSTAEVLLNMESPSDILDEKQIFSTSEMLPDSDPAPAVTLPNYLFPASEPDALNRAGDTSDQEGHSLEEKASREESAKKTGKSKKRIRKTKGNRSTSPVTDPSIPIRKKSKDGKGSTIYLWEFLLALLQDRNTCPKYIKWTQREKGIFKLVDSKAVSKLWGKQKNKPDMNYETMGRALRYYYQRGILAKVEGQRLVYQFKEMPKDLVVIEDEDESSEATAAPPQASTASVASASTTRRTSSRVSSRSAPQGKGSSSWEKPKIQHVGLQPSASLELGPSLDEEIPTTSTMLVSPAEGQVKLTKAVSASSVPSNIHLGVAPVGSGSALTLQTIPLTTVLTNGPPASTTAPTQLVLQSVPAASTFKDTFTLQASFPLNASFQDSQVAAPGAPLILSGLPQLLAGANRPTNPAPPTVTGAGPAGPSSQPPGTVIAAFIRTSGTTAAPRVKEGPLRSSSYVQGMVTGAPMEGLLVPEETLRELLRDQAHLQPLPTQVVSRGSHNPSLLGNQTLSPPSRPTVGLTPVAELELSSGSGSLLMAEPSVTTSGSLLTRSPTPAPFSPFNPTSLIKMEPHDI
Sequence of ETV5 (P41161 whole entry): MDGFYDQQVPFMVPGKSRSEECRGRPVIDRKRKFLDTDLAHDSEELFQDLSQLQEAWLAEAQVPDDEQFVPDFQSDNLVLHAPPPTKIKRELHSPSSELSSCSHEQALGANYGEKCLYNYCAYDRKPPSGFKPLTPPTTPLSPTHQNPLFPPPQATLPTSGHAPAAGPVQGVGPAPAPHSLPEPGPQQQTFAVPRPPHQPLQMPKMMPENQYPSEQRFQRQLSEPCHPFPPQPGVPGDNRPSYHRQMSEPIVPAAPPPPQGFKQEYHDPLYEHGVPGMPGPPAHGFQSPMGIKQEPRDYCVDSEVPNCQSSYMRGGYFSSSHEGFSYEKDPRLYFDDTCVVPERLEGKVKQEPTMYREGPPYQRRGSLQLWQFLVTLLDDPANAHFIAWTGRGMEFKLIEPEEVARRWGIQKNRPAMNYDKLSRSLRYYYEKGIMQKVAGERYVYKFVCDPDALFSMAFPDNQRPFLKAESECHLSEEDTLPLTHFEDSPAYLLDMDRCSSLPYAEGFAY
Sequence of HSF1 (Q00613 whole entry): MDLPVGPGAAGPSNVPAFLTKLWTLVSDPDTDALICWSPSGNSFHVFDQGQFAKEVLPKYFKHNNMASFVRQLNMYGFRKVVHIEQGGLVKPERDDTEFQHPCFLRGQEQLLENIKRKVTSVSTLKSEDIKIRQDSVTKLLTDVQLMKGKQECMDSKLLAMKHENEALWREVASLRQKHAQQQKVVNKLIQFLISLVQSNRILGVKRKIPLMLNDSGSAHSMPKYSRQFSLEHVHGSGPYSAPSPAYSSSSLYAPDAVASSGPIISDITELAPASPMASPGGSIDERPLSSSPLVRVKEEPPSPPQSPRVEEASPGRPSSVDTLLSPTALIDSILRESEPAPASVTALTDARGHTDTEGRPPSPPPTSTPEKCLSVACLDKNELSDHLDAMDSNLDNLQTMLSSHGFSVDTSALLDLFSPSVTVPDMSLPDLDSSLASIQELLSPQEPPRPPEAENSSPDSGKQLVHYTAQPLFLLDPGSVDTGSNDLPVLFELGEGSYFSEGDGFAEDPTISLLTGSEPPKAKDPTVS

As to TATGTA, the binding signal in the test with FEV was 1.28 fold enrichment (6-mer frequency, TF over GST control); with ETV5 it was 1.25 fold enrichment (6-mer frequency, TF over GST control); with HSF1, 1.28 fold enrichment (6-mer frequency, TF over GST control); in the test with SPIC it was 1.26 fold enrichment (6-mer frequency, TF over GST control); with ELF4, 1.38 fold enrichment (6-mer frequency, TF over GST control); with ELK4, 1.39 fold enrichment (6-mer frequency, TF over GST control). Besides, the binding signal with ETV2 is 1.23 fold enrichment (6-mer frequency, TF over GST control); in the test with ELF3, 1.52 fold enrichment (6-mer frequency, TF over GST control); in the test with CRX, 1.51 fold enrichment (6-mer frequency, TF over GST control); with ETV1, 1.3 fold enrichment (6-mer frequency, TF over GST control); with ERF it was 1.36 fold enrichment (6-mer frequency, TF over GST control); with ETV3L it was 1.29 fold enrichment (6-mer frequency, TF over GST control). In addition, the binding signal with ETS2 is 1.38 fold enrichment (6-mer frequency, TF over GST control); in the test with SPDEF it was 1.35 fold enrichment (6-mer frequency, TF over GST control); in the test with ETV7 it was 1.35 fold enrichment (6-mer frequency, TF over GST control); with ELF5, 1.26 fold enrichment (6-mer frequency, TF over GST control); in the test with ETV3, 1.25 fold enrichment (6-mer frequency, TF over GST control); with ETV6, 1.28 fold enrichment (6-mer frequency, TF over GST control).
